Article PMC7862700, “An all-to-all approach to the identification of sequence-specific readers for epigenetic DNA modifications on cytosine”

Experiments:
Test in all cases: DAPPL (digital affinity profiling via proximity ligation, sequencing); 10 mM Tris-HCl pH 7.5, 50 mM NaCl, 1 mM DTT, 4% glycerol, room temperature, 30 min; GST-TFs on glutathione beads, 16-mer random dsDNA library, 0.1% formaldehyde crosslink after washing; high values mean tight binding
FEV = target: T1, FEV (Homo sapiens, UniProt Q99581 1-238); conditions: protein: recombinant; tags: N-terminal GST; dsDNA, one strand shown
T1 sequence: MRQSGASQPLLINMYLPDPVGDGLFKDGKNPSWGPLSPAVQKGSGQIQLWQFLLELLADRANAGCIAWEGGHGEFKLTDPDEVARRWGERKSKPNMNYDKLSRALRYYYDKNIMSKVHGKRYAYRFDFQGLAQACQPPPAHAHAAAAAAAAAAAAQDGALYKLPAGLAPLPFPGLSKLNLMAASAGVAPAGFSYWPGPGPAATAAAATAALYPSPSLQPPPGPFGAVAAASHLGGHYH
Method in brief: (§1)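 The binding signal reported is, for every hexamer, its read frequency for a factor over its read frequency for the tag-only sample. Reads came from pools of yeast-expressed, GST-fused human transcription factors on glutathione beads, barcoded with DNA and mixed with that sample, which were incubated with 200 nmole of a random double-stranded 16-mer DNA library in Tris/NaCl/DTT/glycerol buffer at room temperature for 30 min. After washing, the pools were crosslinked with 0.1% formaldehyde, proximity-ligated with BsaI/T4 ligase for 1 h at 37 °C, PCR-amplified and sequenced on an Illumina NextSeq500.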

ETV5 = ETV5 (Homo sapiens, UniProt P41161 1-510); conditions: protein: recombinant; tags: N-terminal GST; dsDNA, one strand shown
ETV5, sequence (P41161 whole entry): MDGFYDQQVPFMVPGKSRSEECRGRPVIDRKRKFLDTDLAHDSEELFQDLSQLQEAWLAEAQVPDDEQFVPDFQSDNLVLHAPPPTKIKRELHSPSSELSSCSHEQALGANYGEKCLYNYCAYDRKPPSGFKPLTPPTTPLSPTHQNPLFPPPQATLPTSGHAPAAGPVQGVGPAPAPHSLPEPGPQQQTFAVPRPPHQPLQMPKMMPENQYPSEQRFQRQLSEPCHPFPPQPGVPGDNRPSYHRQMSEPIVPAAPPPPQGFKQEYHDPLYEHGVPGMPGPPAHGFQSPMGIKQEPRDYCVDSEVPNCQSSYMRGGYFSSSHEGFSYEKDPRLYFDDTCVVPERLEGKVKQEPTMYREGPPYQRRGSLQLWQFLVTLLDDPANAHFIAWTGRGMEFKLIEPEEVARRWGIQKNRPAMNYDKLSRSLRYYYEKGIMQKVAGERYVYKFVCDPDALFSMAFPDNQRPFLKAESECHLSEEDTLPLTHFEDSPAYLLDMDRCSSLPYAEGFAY
Method in brief: as §1

HSF1 = HSF1 (Homo sapiens, UniProt Q00613 1-529); conditions: protein: recombinant; tags: N-terminal GST; chain copies: 3; dsDNA, one strand shown
HSF1, sequence (Q00613 whole entry): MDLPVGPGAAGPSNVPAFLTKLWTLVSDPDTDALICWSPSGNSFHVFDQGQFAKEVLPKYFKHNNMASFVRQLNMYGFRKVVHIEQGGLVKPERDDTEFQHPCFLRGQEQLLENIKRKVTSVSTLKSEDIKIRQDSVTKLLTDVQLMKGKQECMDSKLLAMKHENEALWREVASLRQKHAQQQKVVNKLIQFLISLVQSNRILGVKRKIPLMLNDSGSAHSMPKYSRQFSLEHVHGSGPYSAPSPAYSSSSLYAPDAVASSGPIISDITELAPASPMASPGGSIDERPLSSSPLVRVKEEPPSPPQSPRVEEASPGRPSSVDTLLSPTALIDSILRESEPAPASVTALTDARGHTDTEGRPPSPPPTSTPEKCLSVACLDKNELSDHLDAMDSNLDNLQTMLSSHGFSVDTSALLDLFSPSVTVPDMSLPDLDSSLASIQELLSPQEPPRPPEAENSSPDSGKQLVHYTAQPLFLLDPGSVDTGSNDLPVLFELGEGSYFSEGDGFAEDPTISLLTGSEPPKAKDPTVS
Method in brief: as §1

SPIC = target: T2, SPIC (Homo sapiens, UniProt Q8N5J4 1-248); conditions: protein: recombinant; tags: N-terminal GST; dsDNA, one strand shown
T2 sequence: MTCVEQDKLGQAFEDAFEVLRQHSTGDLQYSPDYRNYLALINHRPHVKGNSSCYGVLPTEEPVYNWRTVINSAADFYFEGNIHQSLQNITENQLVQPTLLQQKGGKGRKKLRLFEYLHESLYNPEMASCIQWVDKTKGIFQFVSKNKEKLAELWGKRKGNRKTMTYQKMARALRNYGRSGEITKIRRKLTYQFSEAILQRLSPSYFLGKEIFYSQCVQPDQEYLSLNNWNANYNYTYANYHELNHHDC
Method in brief: as §1

ELF4 = ELF4 (Homo sapiens, UniProt Q99607 1-663); conditions: protein: recombinant; tags: N-terminal GST; dsDNA, one strand shown
ELF4, sequence (Q99607 whole entry): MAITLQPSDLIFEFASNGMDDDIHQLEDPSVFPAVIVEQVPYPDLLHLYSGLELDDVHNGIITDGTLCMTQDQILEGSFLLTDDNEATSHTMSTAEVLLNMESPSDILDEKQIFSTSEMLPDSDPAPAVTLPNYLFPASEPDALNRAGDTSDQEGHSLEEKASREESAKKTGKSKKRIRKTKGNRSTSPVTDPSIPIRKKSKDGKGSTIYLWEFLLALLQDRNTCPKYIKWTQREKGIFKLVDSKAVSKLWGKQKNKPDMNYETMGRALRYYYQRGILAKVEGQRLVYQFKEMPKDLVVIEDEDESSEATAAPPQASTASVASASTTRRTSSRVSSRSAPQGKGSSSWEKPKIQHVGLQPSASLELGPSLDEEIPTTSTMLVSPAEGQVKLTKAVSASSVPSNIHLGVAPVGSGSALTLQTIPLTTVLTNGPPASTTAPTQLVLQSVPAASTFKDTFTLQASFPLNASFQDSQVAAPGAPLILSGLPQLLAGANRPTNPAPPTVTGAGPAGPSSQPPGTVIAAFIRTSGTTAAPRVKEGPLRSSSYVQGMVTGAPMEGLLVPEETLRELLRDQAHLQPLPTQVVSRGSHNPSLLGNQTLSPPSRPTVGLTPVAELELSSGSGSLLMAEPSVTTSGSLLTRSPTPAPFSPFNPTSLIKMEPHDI
Method in brief: as §1

ELK4 = target: T3, ELK4 (Homo sapiens, UniProt P28324-2 1-405); conditions: protein: recombinant; tags: N-terminal GST; dsDNA, one strand shown
T3 sequence: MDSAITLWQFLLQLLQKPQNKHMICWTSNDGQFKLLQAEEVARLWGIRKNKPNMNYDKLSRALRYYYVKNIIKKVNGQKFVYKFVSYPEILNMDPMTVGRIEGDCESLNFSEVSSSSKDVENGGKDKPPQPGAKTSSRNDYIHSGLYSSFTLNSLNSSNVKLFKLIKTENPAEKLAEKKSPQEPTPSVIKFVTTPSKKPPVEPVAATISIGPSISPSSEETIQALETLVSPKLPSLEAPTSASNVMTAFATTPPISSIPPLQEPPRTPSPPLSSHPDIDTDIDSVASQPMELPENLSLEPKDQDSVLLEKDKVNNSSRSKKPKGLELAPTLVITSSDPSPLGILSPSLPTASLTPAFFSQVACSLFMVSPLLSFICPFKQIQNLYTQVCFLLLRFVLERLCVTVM
Method in brief: as §1

ELF3 = target: T4, ELF3 (Homo sapiens, UniProt P78545 1-371); conditions: protein: recombinant; tags: N-terminal GST; dsDNA, one strand shown
T4 sequence: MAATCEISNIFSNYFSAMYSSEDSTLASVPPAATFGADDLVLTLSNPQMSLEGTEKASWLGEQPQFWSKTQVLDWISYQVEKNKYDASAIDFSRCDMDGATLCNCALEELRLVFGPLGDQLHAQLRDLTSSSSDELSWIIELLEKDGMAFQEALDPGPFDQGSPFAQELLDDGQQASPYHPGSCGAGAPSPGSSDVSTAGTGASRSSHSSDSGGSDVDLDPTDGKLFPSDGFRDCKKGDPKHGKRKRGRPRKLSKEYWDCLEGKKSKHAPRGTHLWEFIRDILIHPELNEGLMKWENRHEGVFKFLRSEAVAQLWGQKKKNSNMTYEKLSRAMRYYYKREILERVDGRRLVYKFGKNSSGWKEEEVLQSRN
Method in brief: as §1

CRX = CRX (Homo sapiens, UniProt O43186 1-299); conditions: protein: recombinant; tags: N-terminal GST; dsDNA, one strand shown
CRX, sequence (O43186 whole entry): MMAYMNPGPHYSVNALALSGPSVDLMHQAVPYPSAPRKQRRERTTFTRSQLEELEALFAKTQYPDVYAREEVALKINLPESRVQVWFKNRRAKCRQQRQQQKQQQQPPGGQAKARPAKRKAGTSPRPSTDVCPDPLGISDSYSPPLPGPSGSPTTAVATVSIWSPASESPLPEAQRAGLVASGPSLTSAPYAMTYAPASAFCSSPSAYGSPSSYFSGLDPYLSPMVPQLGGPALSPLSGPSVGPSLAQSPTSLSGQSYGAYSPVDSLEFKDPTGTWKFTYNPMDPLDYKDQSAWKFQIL
Method in brief: as §1

ETV1 = ETV1 (Homo sapiens, UniProt P50549 1-477); conditions: protein: recombinant; tags: N-terminal GST; dsDNA, one strand shown
ETV1, sequence (P50549 whole entry): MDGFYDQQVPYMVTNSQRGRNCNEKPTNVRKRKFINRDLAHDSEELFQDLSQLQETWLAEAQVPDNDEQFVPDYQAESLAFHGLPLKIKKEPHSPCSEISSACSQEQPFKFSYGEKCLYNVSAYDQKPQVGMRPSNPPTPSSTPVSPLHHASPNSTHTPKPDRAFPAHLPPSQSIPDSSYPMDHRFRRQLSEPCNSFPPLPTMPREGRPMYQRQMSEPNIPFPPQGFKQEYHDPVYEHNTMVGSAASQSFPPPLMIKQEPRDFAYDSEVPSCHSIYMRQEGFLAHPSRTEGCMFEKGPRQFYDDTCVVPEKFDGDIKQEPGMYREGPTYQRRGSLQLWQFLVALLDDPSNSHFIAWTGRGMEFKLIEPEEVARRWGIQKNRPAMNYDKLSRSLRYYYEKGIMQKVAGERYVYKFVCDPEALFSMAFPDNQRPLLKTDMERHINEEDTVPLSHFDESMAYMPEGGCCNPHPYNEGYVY
Method in brief: as §1

ERF = target: T5, ERF (Homo sapiens, UniProt P50548 1-548); conditions: protein: recombinant; tags: N-terminal GST; dsDNA, one strand shown
T5 sequence: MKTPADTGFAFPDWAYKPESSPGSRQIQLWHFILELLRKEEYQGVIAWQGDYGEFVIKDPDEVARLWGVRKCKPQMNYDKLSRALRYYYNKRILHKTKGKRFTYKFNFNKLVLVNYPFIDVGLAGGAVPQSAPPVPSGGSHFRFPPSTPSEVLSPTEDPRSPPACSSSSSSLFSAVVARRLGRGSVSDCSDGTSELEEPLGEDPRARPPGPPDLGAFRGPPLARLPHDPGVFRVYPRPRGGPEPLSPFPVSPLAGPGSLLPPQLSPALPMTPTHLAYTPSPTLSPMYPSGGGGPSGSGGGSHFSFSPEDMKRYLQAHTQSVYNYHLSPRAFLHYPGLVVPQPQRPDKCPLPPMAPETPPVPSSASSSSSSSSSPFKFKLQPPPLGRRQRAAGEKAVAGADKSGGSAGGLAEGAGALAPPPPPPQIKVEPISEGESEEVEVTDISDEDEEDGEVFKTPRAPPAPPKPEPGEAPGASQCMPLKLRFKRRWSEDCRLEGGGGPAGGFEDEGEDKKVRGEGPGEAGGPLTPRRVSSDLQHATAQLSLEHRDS
Method in brief: as §1

ETV3L = target: T6, ETV3L (Homo sapiens, UniProt Q6ZN32 1-361); conditions: protein: recombinant; tags: N-terminal GST; dsDNA, one strand shown
T6 sequence: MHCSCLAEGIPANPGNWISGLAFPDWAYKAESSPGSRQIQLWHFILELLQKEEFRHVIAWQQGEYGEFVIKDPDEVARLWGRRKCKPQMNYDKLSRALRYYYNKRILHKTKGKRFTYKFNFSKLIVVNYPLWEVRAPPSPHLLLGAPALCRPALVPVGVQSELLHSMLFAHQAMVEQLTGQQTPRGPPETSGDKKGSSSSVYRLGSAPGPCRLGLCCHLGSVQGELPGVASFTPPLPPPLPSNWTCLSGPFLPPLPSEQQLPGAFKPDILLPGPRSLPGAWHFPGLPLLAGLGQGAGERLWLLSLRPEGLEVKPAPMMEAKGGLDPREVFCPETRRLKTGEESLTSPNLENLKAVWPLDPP
Method in brief: as §1

ETS2 = target: T7, ETS2 (Homo sapiens, UniProt P15036 1-469); conditions: protein: recombinant; tags: N-terminal GST; dsDNA, one strand shown
T7 sequence: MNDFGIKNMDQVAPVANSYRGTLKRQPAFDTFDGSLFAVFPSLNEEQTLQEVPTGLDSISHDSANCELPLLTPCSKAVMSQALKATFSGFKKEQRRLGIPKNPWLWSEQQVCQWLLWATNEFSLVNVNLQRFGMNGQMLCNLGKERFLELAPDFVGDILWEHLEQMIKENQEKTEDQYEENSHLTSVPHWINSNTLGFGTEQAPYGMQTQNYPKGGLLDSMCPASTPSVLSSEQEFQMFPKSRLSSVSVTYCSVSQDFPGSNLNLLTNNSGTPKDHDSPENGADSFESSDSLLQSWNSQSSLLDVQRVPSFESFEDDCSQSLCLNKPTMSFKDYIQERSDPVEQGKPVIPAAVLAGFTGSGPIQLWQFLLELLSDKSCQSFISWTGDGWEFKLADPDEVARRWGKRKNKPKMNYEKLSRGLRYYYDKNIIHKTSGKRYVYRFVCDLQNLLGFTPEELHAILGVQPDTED
Method in brief: as §1

ETV7 = target: T8, ETV7 (Homo sapiens, UniProt Q9Y603 1-341); conditions: protein: recombinant; tags: N-terminal GST; dsDNA, one strand shown
T8 sequence: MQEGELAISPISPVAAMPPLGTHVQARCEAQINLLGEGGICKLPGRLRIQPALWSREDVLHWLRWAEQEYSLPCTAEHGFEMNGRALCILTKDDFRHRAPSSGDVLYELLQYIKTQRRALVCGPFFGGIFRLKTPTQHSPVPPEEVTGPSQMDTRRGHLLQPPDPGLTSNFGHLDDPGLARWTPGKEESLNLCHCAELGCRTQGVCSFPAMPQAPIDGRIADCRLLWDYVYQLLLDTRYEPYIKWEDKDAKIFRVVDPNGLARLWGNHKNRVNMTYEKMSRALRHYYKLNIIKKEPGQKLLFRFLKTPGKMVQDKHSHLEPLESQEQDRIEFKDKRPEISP
Method in brief: as §1

ELF5 = target: T9, ELF5 (Homo sapiens, UniProt Q9UKW6-2 1-255); conditions: protein: recombinant; tags: N-terminal GST; dsDNA, one strand shown
T9 sequence: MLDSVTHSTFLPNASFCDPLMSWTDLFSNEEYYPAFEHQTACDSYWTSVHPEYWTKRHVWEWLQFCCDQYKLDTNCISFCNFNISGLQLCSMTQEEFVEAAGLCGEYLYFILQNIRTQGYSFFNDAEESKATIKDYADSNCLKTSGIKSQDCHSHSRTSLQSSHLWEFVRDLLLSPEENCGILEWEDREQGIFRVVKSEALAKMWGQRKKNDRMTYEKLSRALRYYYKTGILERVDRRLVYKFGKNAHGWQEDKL
Method in brief: as §1

ETV3 = target: T10, ETV3 (Homo sapiens, UniProt P41162-2 1-143); conditions: protein: recombinant; tags: N-terminal GST; dsDNA, one strand shown
T10 sequence: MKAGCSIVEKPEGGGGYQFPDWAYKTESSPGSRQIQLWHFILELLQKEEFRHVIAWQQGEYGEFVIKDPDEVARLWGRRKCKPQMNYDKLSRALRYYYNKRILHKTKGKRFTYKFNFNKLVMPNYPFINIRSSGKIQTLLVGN
Method in brief: as §1

ETV6 = ETV6 (Homo sapiens, UniProt P41212 1-452); conditions: protein: recombinant; tags: N-terminal GST; dsDNA, one strand shown
ETV6, sequence (P41212 whole entry): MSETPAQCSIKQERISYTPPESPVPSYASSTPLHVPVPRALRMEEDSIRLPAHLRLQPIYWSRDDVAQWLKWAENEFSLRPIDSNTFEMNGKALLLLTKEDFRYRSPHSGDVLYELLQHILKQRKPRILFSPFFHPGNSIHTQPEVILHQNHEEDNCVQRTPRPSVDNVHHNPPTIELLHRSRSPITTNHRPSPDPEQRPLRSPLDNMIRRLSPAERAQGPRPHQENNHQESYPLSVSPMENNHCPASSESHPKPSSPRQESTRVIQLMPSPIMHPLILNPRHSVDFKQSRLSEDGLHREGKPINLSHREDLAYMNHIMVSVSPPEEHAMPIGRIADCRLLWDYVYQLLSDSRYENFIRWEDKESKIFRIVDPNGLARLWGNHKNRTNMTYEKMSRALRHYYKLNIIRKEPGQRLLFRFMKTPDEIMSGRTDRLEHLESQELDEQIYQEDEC
Method in brief: as §1

Sequence: ATAAAG
- binding signal (FEV): 1.04 fold enrichment (6-mer frequency, TF over GST control)
- binding signal (ETV5): 1.03 fold enrichment (6-mer frequency, TF over GST control)
- binding signal (HSF1): 1.27 fold enrichment (6-mer frequency, TF over GST control)
- binding signal (SPIC): 1.09 fold enrichment (6-mer frequency, TF over GST control)
- binding signal (ELF4): 1.08 fold enrichment (6-mer frequency, TF over GST control)
- binding signal (ELK4): 1.16 fold enrichment (6-mer frequency, TF over GST control)
- binding signal (ELF3): 1.02 fold enrichment (6-mer frequency, TF over GST control)
- binding signal (CRX): 1.53 fold enrichment (6-mer frequency, TF over GST control)
- binding signal (ETV1): 1.04 fold enrichment (6-mer frequency, TF over GST control)
- binding signal (ERF): 1.02 fold enrichment (6-mer frequency, TF over GST control)
- binding signal (ETV3L): 1.01 fold enrichment (6-mer frequency, TF over GST control)
- binding signal (ETS2): 1 fold enrichment (6-mer frequency, TF over GST control)
- binding signal (ETV7): 1.09 fold enrichment (6-mer frequency, TF over GST control)
- binding signal (ELF5): 1.03 fold enrichment (6-mer frequency, TF over GST control)
- binding signal (ETV3): 1.05 fold enrichment (6-mer frequency, TF over GST control)
- binding signal (ETV6): 1.03 fold enrichment (6-mer frequency, TF over GST control)
